Reference: PubChem BioAssay (NCATS)
Records with an inconclusive call do not appear. Activity calls are given as the source filed them. Calls follow the shape of the dose curve; as a rule, active = well fitted curve in the direction sought with a large enough effect; inconclusive = small, poorly fitted or top-dose-only effect, or another doubt; inactive = no such curve, though single readings can be large; an effect the other way counts as inactive or inconclusive.

Tests used:
[1] = target: Glutathione peroxidase 1 (Homo sapiens) (UniProt P07203); experiment: Primary qHTS Assay for Inhibitors of Recombinant Selenoprotein Glutathione Peroxidase 1 (GPX1) (AID 1845191); conditions: recombinant GPX1, GR-coupled NADPH fluorescence, 15 min; series mostly up to 48.8 µM; also: nearly all actives have a fitted effect of over 65% in size
How it was run: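 GR-coupled readout: NADPH consumption tracked by fluorescence, ex 340/em 450 nm, at t=0 and after 15 min at RT. Final mix 10 nM GPX1, 1 mM GSH, 0.5 mM CHP, 0.5 mM NADPH, 100 nM GR, 0.01% BSA, following 30 min enzyme–compound preincubation.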

[2] = target: Phospholipid hydroperoxide glutathione peroxidase GPX4 (Homo sapiens) (UniProt P36969); experiment: Primary qHTS Assay for Inhibitors of Recombinant Selenoprotein Glutathione Peroxidase 4 (GPX4) (AID 1845192); conditions: recombinant GPX4, GR-coupled NADPH fluorescence, 15 min; series mostly up to 50 µM; also: nearly all actives have a fitted effect of over 65% in size
How it was run: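 Steps: GPX4 plus compound, 30 min RT; add GR/GSH/NADPH master mix; start with cumene hydroperoxide; read 340/450 nm fluorescence at 0 and 15 min. Finals were 200 nM GPX4, 1 mM GSH, 0.5 mM CHP, 0.5 mM NADPH, 100 nM GR.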

[3] = target: Luciferin 4-monooxygenase (Photinus pyralis) (UniProt P08659); experiment: Primary firefly luciferase (FLuc) qHTS assay for identification of artifact compounds. (AID 1845220); conditions: purified firefly luciferase, luminescence, 5 min; series mostly up to 54.1 µM; also: nearly all actives have a fitted effect of over 60% in size
How it was run: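 Enzymatic FLuc inhibition assay: compounds pre-exposed to luciferin/ATP (10 uM each) for 15 min, then purified P. pyralis enzyme at 10 nM added. Read-out: luminescence at 5 min.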

[4] = Primary fluorescence-based thiol-reactive (MSTI) qHTS assay for identification of artifact compounds. (AID 1845221); conditions: MSTI thiol-reactivity probe, 1 h; series mostly up to 53.8 µM; also: nearly all actives have a fitted effect of over 65% in size; also: potency is read from the fitted curve at half-maximal effect
How it was run: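 qHTS titration of compound; 4 uM MSTI, PBS pH 7.4, 2% DMSO; 1 h RT, dark; fluorescence 525/598 nm; normalized to Acetyl-MSTI and MSTI; 4-parameter Hill fit.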

[5] = test system: Nanoluciferase (engineered Oplophorus gracilirostris luciferase); experiment: Primary Nanoluciferase (NLuc) qHTS assay for identification of artifact compounds. (AID 1845222); conditions: NLuc-conditioned medium, Nano-Glo luminescence, 5 min; series mostly up to 54.1 µM;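 also: NLuc secreted into diluted conditioned medium of S16 cells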
How it was run: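 S16 cell supernatant NLuc, 1:55; cpds qHTS; 15 min RT dark; Nano-Glo substrate 1:100, 5 min; luminescence; Hill fit of % inhibition.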

[6] = Primary redox qHTS assay for identification of artifact compounds. (AID 1845223); conditions: Amplex Red/HRP redox cycling with DTT, fluorescence; series mostly up to 53.8 µM
How it was run: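 Redox-cycling detection via DTT (250 uM final) oxidation coupled to Amplex Red (25 uM)/HRP (250 mU/mL) in HBSS. 15 min preincubation plus 30 min after DTT, room temperature. Ex/Em 525/598 nm; 4-parameter Hill fit against DMSO and 10 uM DA3003.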

Measured: Potency

Sequence of Glutathione peroxidase 1 (Homo sapiens) (P07203 whole entry, looked up): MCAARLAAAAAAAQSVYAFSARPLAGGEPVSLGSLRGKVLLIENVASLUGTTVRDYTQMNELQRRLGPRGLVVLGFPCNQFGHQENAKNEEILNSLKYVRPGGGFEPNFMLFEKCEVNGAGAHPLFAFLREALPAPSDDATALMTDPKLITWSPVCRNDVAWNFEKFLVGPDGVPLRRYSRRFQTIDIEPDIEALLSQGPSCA
Sequence of Phospholipid hydroperoxide glutathione peroxidase GPX4 (Homo sapiens) (P36969 whole entry, looked up): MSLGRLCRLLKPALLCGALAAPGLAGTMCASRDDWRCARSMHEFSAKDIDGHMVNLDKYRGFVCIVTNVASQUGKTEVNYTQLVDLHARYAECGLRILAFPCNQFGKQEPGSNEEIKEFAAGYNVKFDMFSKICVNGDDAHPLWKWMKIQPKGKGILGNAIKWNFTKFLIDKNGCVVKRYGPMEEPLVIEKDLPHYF

COc1c(CCC(=O)O)cccc1O[C@@H]1O[C@H](CO)[C@@H](O)[C@H](O)[C@H]1O
inactive: [1] | [2] | [3] | [5] | [6]
active: [4] 13.1 µM

C=C1CC2OC(=O)C(COC)C2C(OC(=O)/C(C)=C\C)CC2(C)OC1=CC2=O (stereo unspecified)
inactive: [1] | [2] | [3] | [4] | [5] | [6]

Fc1ccc(-n2cc(CCCCN3CCC4(CC3)OCc3ccccc34)c3ccccc32)cc1
inactive: [1] | [2] | [3] | [4] | [5] | [6]

COc1cccc(N2CCN(C3=Nc4c(F)cccc4[C@H](CC(=O)O)N3c3cc(C(F)(F)F)ccc3OC)CC2)c1
inactive: [1] | [2] | [3] | [4] | [5] | [6]

Cn1c(SCC(=O)N2CCC[C@H]2C(=O)Nc2ccccc2-c2ccccc2)nc2ccccc21
inactive: [1] | [2] | [3] | [4] | [5] | [6]

COc1cc(/C=C2\CCCN([C@@H](C)c3ccc(F)cc3)C2=O)ccc1-n1cnc(C)c1
inactive: [1] | [2] | [3] | [4] | [5] | [6]

C=C1C(=O)OC2/C=C(\COC(C)=O)CC/C=C(\C=O)CC(OC(=O)CC(C)C)C12 (stereo unspecified)
inactive: [1] | [2] | [3] | [4] | [5] | [6]

CC1CCC(=O)CC(SCC(O)C(=O)O)CCC(=O)O1 (stereo unspecified)
inactive: [1] | [2] | [3] | [4] | [5] | [6]

COc1c(C(O)CC(C)C)ccc2c1C(=O)OCc1cc(C)cc(O)c1O2 (stereo unspecified)
inactive: [1] | [2] | [3] | [4] | [5] | [6]

N#Cc1ccc2ncnc(NCCc3ccccc3)c2c1
inactive: [1] | [2] | [3] | [4] | [5] | [6]

Cc1ccc(N2CCN(S(=O)(=O)N3CCCCC3)CC2)c(C)c1
inactive: [1] | [2] | [3] | [4] | [5] | [6]

O=C(NCc1nc2ccccc2c(=O)n1-c1ccc(F)cc1)Nc1ccc(Cl)c(C(F)(F)F)c1
inactive: [1] | [2] | [3] | [4] | [5] | [6]

O=C(CCl)Nc1cccc(NC2=NS(=O)(=O)c3ccccc32)c1
inactive: [1] | [2] | [3] | [4] | [5] | [6]

Cc1nc(Nc2ccc(F)cc2)nc(N2CCc3ccccc3C2C)c1C (stereo unspecified)
inactive: [1] | [2] | [3] | [4] | [5] | [6]

CCn1c(-c2nonc2N)nc2c(C#CCO)ncc(OCCCN)c21
inactive: [1] | [2] | [3] | [4] | [5] | [6]

O=C(NC[C@H](O)CN1CCc2ccccc2C1)c1ccnc(NC2CCC2)c1
inactive: [1] | [2] | [3] | [4] | [5] | [6]

COc1ccc(S(=O)(=O)n2cnc3cc(C)c(C)cc32)cc1
inactive: [1] | [2] | [3] | [4] | [5] | [6]

C/C=C(\C)C(=O)OC1C(C)C2(O)C(C=C(CO)CC3(O)C(=O)C(C)=CC32)C2C(C)(C)C12OC(=O)C(C)C (stereo unspecified)
inactive: [1] | [2] | [3] | [4] | [5] | [6]

Cc1cc(C)cc(-c2cnc3cc(Cl)c(-c4cccc(O)c4)cc3c2OCCCN)c1
inactive: [1] | [2] | [3] | [4] | [5] | [6]

CCC(CC)C(=O)OC12C(OC(=O)C(C)C)C(C)C3(O)C(C=C(CO)CC4(O)C(=O)C(C)=CC43)C1C2(C)C (stereo unspecified)
inactive: [1] | [2] | [3] | [4] | [5] | [6]

CC(C)c1ccc(NC(=O)Cn2cnc3c2c(=O)n(C)c(=O)n3C)cc1
inactive: [1] | [2] | [3] | [4] | [5] | [6]

C=C1C(=O)O[C@@H]2C[C@@]3(C)CCCC(=C)[C@]3(O)C[C@H]12
inactive: [1] | [2] | [3] | [4] | [5] | [6]

C[C@@H]1CCCN1CCc1cc2cc(-c3ccc(C#N)cc3)ccc2o1
inactive: [1] | [2] | [3] | [4] | [5] | [6]

Cn1c(=O)c(F)c(Nc2ccc(I)cc2F)c2c(=O)n(CC(O)CO)cnc21 (stereo unspecified)
inactive: [1] | [2] | [3] | [4] | [5] | [6]

CN(C)C(=O)COC(=O)c1cc(-c2ccc(C3CCNCC3)cc2)c2ccc(-c3ccc(C(F)(F)F)cc3)cc2c1
inactive: [1] | [2] | [3] | [4] | [5] | [6]

C=C1C(=O)OC2C1CCC1(C)C(O)CCC(=C)C21 (stereo unspecified)
active: [4] 11.9 µM
inactive: [1] | [2] | [3] | [5] | [6]
